Compound activity: PubChem BioAssay, Broad Institute
A selection: hits, their analogues and other compounds. The true share with any hit is near 2.2%.
PGC1a acetyl inh: inhibitors of PGC1a acetylation signal, primary screen, cell-based, U2OS, AlphaScreen, inhibitor mode; AlphaScreen anti-acetyl-lysine; with virally co-expressed GCN5 acetyltransferase; inhibition, % at 15.6 µM; actives 0.17% (n = 350,000); AID 651687, 2012;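 active = every replicate shows inhibition of at least 40%; inconclusive = mean inhibition at least 40% but some replicate below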;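 note: 0% = neutral control wells and 100% = positive control wells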
miR-122 sensor: miR-122 Renilla sensor signal increase in Huh7, primary screen, miR-122 inhibitor project, cell-based, single point, plate reader; Huh7 miR-122 Renilla luciferase sensor, 48 h; neutral wells = 0, positive control = 100; activation (reporter increase), % at 12.5 µM; actives 0.3% (n = 340,000); AID 602342, 2012;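 active = mean replicate activation score at least 90 and every replicate individually at or above 90; inconclusive = only one of the two criteria met; inactive = neither criterion met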;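 note: higher luciferase means less miR-122 activity so hits act as miR-122 inhibitors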
Statin myotox sup: suppressors of statin myotoxicity in C2C12 myotubes, primary screen, cell-based, single point, plate reader; C2C12 myotubes + simvastatin, ATP luminescence, 48 h; scaled: DMSO 0, geranylgeraniol control 100; rescue of ATP level, % at 7.49 µM; actives 0.78% (n = 330,000);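 active = mean ATP rescue above about 67%, or every replicate alone reaching that limit, limit read from the data, passing the limit was not always enough; inconclusive = no clear call, values can overlap the other calls; inactive = mean under the limit and some replicate under it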;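 note: myotubes were challenged with 10 µM simvastatin during compound exposure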
PvdQ inh: P. aeruginosa PvdQ acylase inhibitors, primary screen, biochemical, fluorescence, plate reader and imaging, single point; purified PvdQ acylase; actives 0.063% (n = 340,000); inhibition, % at 10 µM; AID 488965, 2010; in the data active = inhibition above about 30%, passing the limit was not always enough; inconclusive = no clear call, values can overlap the other calls;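 note: 0% = vehicle neutral wells and 100% = reference inhibitor wells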
DENV2 CPE rescue: inhibitors of DENV2 cytopathic effect, primary screen, cell-based, plate reader, single concentration. CPE inhibition, % at 9.99 µM. DENV2-infected cells, cytopathic effect rescue. AID 651640, 2012. actives 1.7% (n = 350,000); in the data active = CPE inhibition above about 20%, passing the limit was not always enough; inconclusive = no clear call, values can overlap the other calls; tested in BHK-21 cells;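 note: 0% = median of neutral control wells and 100% = median of positive control wells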
Active calls of the source: *; ? = inconclusive; · = no result given; [ ] = another dose, or the depositor's remark.

SMILES	PGC1a acetyl inh	miR-122 sensor	Statin myotox sup	PvdQ inh	DENV2 CPE rescue
C[C@H](CO)N1C[C@H](C)[C@H](CN(C)C(=O)Nc2cccc3ccccc23)Oc2ccc(NC(=O)Cc3cn(C)c4ccccc34)cc2CC1=O	-11.4	2.1[16.7 µM]	25.6	·	-0.3
C[C@@H]1CC=C[C@H]2[C@H]1C(=O)N(Cc1ccccc1)[C@H]2c1ccc(F)c(-c2ccc(N(C)C)cc2)c1	3.6	-2.0	-7.9	-7.4	7.8
C[C@@H]1CN([C@@H](C)CO)C(=O)Cc2cc(NC(=O)CCCCCC(=O)Nc3ccccc3N)ccc2O[C@H]1CN(C)Cc1ccc(-c2ccccc2)cc1	10.3	-8.7[16.7 µM]	94.0*	·	25.0*
NC(CC(=O)O)c1cccc(OCc2ccccc2)c1 (centres undefined)	-6.4	-7.1	66.1*	2.3	·
C[C@@H]1CCCCO[C@H](CN(C)C(=O)CCCN(C)C)[C@@H](C)CN([C@@H](C)CO)C(=O)c2cc(NC(=O)Nc3ccc4c(c3)OCO4)ccc2O1	16.3	4.0[16.7 µM]	·	·	47.4*
O=C(Nc1cccc2ncccc12)c1ccc(Cl)cc1	20.3	10.1	11.9	-4.5	-7.3
O=S(=O)(NCCC1=CCCCC1)c1ccccc1Cl	0.2	?	-22.3	-0.2	-2.7
Cc1ccc(SCCNC(=O)c2ccc(C)c(S(=O)(=O)Nc3cccc(C)c3)c2)cc1	-12.3	105.1*	49.0	-5.1	·
CCCCCOc1ccc(NC(=O)c2cc(SC)ccc2Cl)cc1	0.4	-1.5	·	2.1	·
C[C@H](CO)N1C[C@H](C)[C@H](CN(C)CC2CCCCC2)OCCCC[C@H](C)Oc2ccc(NC(=O)CCC(F)(F)F)cc2C1=O	-12.2	-8.6[16.7 µM]	·	·	-6.6
C[C@H]1CCCCO[C@H](CN(C)Cc2ccc(Cl)c(Cl)c2)[C@@H](C)CN([C@@H](C)CO)C(=O)c2cc(NS(=O)(=O)c3ccc(F)cc3)ccc2O1	1.0	·	·	·	22.2*
O=Nc1ccc(Cl)cn1	·	·	·	·	30.5*
COc1ccc2c(c1)OC[C@H]1[C@H]2N2C(=O)c3ccc(F)cc3NC(=O)[C@@]2(C)[C@H]1c1ccccc1	-14.0	1.4	·	-11.1	54.6*
CN(C)C1=NC[C@H](Cc2ccccc2)N1CC1CCCCCC1	6.9	-0.5	96.8*	-1.5	-13.4
C[C@H](CO)N1C[C@H](C)[C@H](CN(C)Cc2ccc(C(F)(F)F)cc2)Oc2ccc(NC(=O)Nc3ccc(C(F)(F)F)cc3)cc2CC1=O	1.2	-13.9[16.7 µM]	21.2	·	63.3*
COc1ccc2c3c([nH]c2c1)[C@@H](CO)N(C(=O)c1ccccn1)CC31CCN(C(=O)C2CCCC2)CC1	·	·	·	·	23.5*
CC1CCN(C(=O)c2cc(F)c(F)cc2Cl)CC1	2.7	4.6	134.9*	-1.7	·
O=C(C[C@H]1CC[C@H]2[C@@H](COC[C@H](O)CN2C(=O)Nc2ccccc2)O1)NCc1ccncn1	-4.6	2.3[16.7 µM]	8.7	·	-1.2
CCCCNC(=O)C1(C)CCCCN1Cc1ccc(-c2ccccc2)cc1 (centres undefined)	3.6	0.6	19.1	·	10.6
CO[C@@H]1CN(C)C(=O)c2ccc(NC(=O)c3cccc(F)c3)cc2OC[C@@H](C)N(CC2CC2)C[C@@H]1C	-7.8	·	-13.8	·	0.5
C[C@H](CO)N1C[C@H](C)[C@H](CN(C)Cc2ccncc2)Oc2ccc(NC(=O)Cc3ccccc3)cc2CC1=O	-3.4	1.5[16.7 µM]	-5.6	·	-0.3
COc1ccc(S(=O)(=O)N(C)C[C@H]2Oc3ccc(NC(=O)CCCN(C)C)cc3C(=O)N([C@@H](C)CO)C[C@H]2C)cc1	1.7	-3.3[16.7 µM]	-7.9	·	33.5*
COc1ccc(CNC(=O)/C=C/c2cc3c(cc2Br)OCO3)cc1	27.2	-1.9	85.6*	-8.0	·
CCN(c1ccccc1)S(=O)(=O)c1cnc[nH]1	-7.5	-2.4	87.6*	-2.9	·
COc1ccc(S(=O)(=O)Nc2ccc3c(c2)C(=O)N([C@@H](C)CO)C[C@@H](C)[C@@H](CN(C)S(=O)(=O)c2cccs2)OCCCC[C@H](C)O3)cc1	-16.0	5.0[16.7 µM]	90.5*	·	-0.1
SMILES	PGC1a acetyl inh	miR-122 sensor	Statin myotox sup	PvdQ inh	DENV2 CPE rescue
COc1ccc(-c2nn(-c3ccccc3)cc2CO)cc1	1.4	-10.5	98.8*	-9.7	·
COc1ccccc1CN1[C@@H](CO)[C@@H](c2ccccc2)C12CN(C(=O)c1ccccn1)C2	-9.0	·	·	·	5.3
O=C(CN1CCOCC1)N[C@H]1CC[C@H](CCn2cc(C3CCCCC3)nn2)O[C@H]1CO	2.6	·	6.7	·	0.4
CCCCNC(=O)C1(C)CCCCCN1Cc1cc2ccccc2o1 (centres undefined)	-11.0	4.5	77.1*	·	7.4
COc1ccccc1Oc1ccc2c(c1)C(=O)N(c1ccc(C)cc1)C2=O	103.7*	5.3	·	2.5	·
ClC(Br)=C(n1cnc2ccccc21)n1cnc2ccccc21	5.4	-6.4	90.0*	-3.6	·
COc1ccc(C(=O)NN(C)c2nc(-c3ccccc3)nnc2C(F)(F)F)cc1	-4.7	21.2	74.1*	-1.0	·
CC(=O)c1ccc(NS(=O)(=O)c2ccc3ccccc3c2)cc1	4.8	20.7	·	-9.5	·
Fc1ccccc1C1c2[nH]c3ccccc3c2CCN1CCCn1cccn1 (centres undefined)	-22.9	7.0	·	3.1	31.3*
CCC(=O)Nc1ccc2c(c1)OC[C@H](C)N(C(=O)Cc1cccnc1)C[C@H](C)[C@H](OC)CN(C)C2=O	-3.2	·	2.8	·	1.1
O=C(C[C@@H]1CC[C@@H](NC(=O)CC2CC2)[C@H](CO)O1)NCc1ccccc1	·	·	·	·	-1.7
